Parasite growth remaining, % of DMSO control (lower = more inhibition) data for 34 compounds are collected here from PubChem BioAssay (NCATS).

The assay can be described thus: qHTS profiling of the MIPE4 collection as inhibitors of Plasmodium falciparum (DD2) proliferation (AID 743345). The note with it: P. falciparum Dd2 in erythrocytes, SYBR Green DNA, 72 h; at 28.5 µM (top of the series) unless noted. The method, boiled down: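 Parasite DNA was quantified by SYBR Green I fluorescence (ex 485, em 535 nm) after overnight lysis in saponin/Triton buffer at room temperature. Cultures at 0.3% parasitemia and 2.5% hematocrit were first exposed to compound for 72 h at 37 C; signals were normalised to artemisinin (0.29 uM) and vehicle wells.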
For orientation: Quantitative high-throughput screening tests each substance at several concentrations.
Take `CC(=O)OCC1=C(C(=O)O)N2C(=O)[C@@H](N)[C@@H]2SC1`: the parasite growth remaining, % of DMSO control (lower = more inhibition) was determined as 97.8%. Take `CC(=CCCC1=CCC(C2=CC(=O)OC2O)OC1O)CCC1=C(C)CCCC1(C)C` (centres undefined): the parasite growth remaining, % of DMSO control (lower = more inhibition) came out at 44.2%. For the compound `COc1ccc(CC2NCCc3cc(OC)c(OC)cc32)cc1OC` (centres undefined), the parasite growth remaining, % of DMSO control (lower = more inhibition) was 85.6%. For the compound `C[C@]12Cc3cn[nH]c3C[C@@H]1CC[C@@H]1[C@H]2CC[C@@]2(C)[C@H]1CC[C@]2(C)O`, the parasite growth remaining, % of DMSO control (lower = more inhibition) was determined as 90%.

As to `O=[N+]([O-])c1ncc[nH]1`, the parasite growth remaining, % of DMSO control (lower = more inhibition) turned out to be 99.8%.

`CCC(=O)OC1CCC2C3CCC4=CC(=O)CC[C@@]4(C)C3CC[C@]12C` (some centres undefined): the parasite growth remaining, % of DMSO control (lower = more inhibition) was determined as 96.4%.

For `COCC1(CO)C(=O)C2CCN1CC2` (centres undefined), the parasite growth remaining, % of DMSO control (lower = more inhibition) came to 85.2%. In the case of `COC1=CC(C)=C[C@@H](C)[C@@H](O)[C@@H](C)CC(C)=CC=C[C@H](OC)[C@H]([C@@H](C)[C@@H](O)[C@H](C)[C@@]2(O)C[C@@H](O)[C@H](C)[C@@H](C(C)C)O2)OC1=O` it was 6.47%; in that of `C[C@@H]1O[C@@H](O[C@@H]2C=C3CC[C@@H]4[C@@H](CC[C@]5(C)[C@H](c6ccc(=O)oc6)CC[C@@]45O)[C@@]3(C)CC2)[C@H](O)[C@H](O)[C@H]1O`, 94.6%; in that of `CC1(N2CCC(n3c([C@@H]4CCCNC4)nc4ccccc43)CC2)CCCCCCC1`, 11.2%. Consider `Clc1ccccc1C(c1ccccc1)(c1ccccc1)n1cccn1`, for which the parasite growth remaining, % of DMSO control (lower = more inhibition) was determined as 34.8%.

Regarding `C[C@]12CC[C@H](O)CC1=CC[C@H]1[C@H]3CCC(=O)[C@@]3(C)CC[C@@H]12`, the parasite growth remaining, % of DMSO control (lower = more inhibition) stood at 97.4%.

Take `C[C@]12CC[C@@H]3[C@@H](CCC4=CC(=O)CC[C@@H]43)[C@@H]1CC[C@@H]2OC(=O)CCc1ccccc1`: the parasite growth remaining, % of DMSO control (lower = more inhibition) turned out to be 83%.

`CCN1C[C@]2(OC(=O)c3ccccc3NC(C)=O)CC[C@H](OC)[C@@]34[C@H]5CC6[C@@H](OC)C[C@](O)(C(C[C@@H]23)[C@@H]14)[C@@]5(O)[C@@H]6OC`: the parasite growth remaining, % of DMSO control (lower = more inhibition) was determined as 94%. In the case of `CCc1c(C(=O)C(N)=O)c2c(OCC(=O)O)cccc2n1Cc1ccccc1` it was 97.5%; in that of `CC(C)[C@]12O[C@@H]1[C@@H]1O[C@]13[C@]1(O[C@H]1C[C@@H]1C4=C(CC[C@@]13C)C(=O)OC4)[C@H]2O`, 77%. Turning to `C1=C2CCCN[C@H]2[C@@H]2C[C@H]1[C@@H]1CCCCN1C2`, the parasite growth remaining, % of DMSO control (lower = more inhibition) turned out to be 84.7%. In the case of `CCOP(=O)(OCC)C(C)NC(=O)N(CCCl)N=O` (centres undefined) it was 97.6%.

For the compound `C=C[C@@H]1CN2CCC1C[C@H]2[C@H](O)c1ccnc2ccccc12` (some centres undefined), the parasite growth remaining, % of DMSO control (lower = more inhibition) stood at 10.8%. Turning to `CO[C@H]1CCC(O[C@H]2C[C@H]([C@]3(C)CC[C@]4(C[C@H](O)[C@@H](C)[C@@H]([C@@H](C)C=C(C)C(=O)[C@H](C)C[C@H](C)C(=O)O)O4)O3)O[C@]3(O[C@@H]([C@H]4O[C@@](O)(CO)[C@H](C)C[C@H]4C)C[C@H]3C)[C@H]2C)O[C@H]1C` (some centres undefined), the parasite growth remaining, % of DMSO control (lower = more inhibition) amounted to 5.36%. On to `CCOC(=O)c1c(C(C#N)=CN)c2ccc(Cl)c(Cl)c2n1C`, for which the parasite growth remaining, % of DMSO control (lower = more inhibition) came to 97.1%.

`CCOC(=O)Nc1ccc(NCc2ccc(F)cc2)cc1N`: the parasite growth remaining, % of DMSO control (lower = more inhibition) was 13.7%. For `CN[C@@H]1Cc2cccc3[nH]c(=O)n(c23)C1`, the parasite growth remaining, % of DMSO control (lower = more inhibition) came out at 105%. As to `CC=C(C)C(=O)O[C@H]1C(C)=C2[C@@H]3OC(=O)[C@@](C)(O)[C@@]3(O)[C@@H](OC(=O)CCC)C[C@](C)(OC(C)=O)[C@@H]2[C@@H]1OC(=O)CCCCCCC`, the parasite growth remaining, % of DMSO control (lower = more inhibition) was found to be 8.2%. Turning to `CCN1CCN(C(=O)Cc2ccc(Nc3ncc(F)c(Nc4ccc(C(=O)Nc5ccccc5Cl)cc4)n3)cc2)CC1`, the parasite growth remaining, % of DMSO control (lower = more inhibition) worked out at 7.02%.

Take `CC(C)N[C@@H]1CCn2c(=O)[nH]c3cccc(c32)[C@@H]1O`: the parasite growth remaining, % of DMSO control (lower = more inhibition) came to 104%. As for `CCCN1CCO[C@@H]2c3cc(O)ccc3OC[C@@H]21`, the parasite growth remaining, % of DMSO control (lower = more inhibition) stood at 99.7%. In the case of `CC(N[C@H]1C[C@H]1c1ccccc1)c1ccc2c(c1)OCCO2` (some centres undefined) it was 74.9%.

Consider `CC[C@H]1C=CC=CC[C@@H](C)[C@H](O)[C@@](C)(O)C(=O)[C@@H](C)[C@H](O)[C@@H](C)C(=O)[C@@H](C)[C@H](O)[C@@H](C)C=CC(=O)O[C@@H]2[C@@H](C)[C@H](CC1)O[C@]1(CC[C@H](C)[C@H](C[C@@H](C)O)O1)[C@H]2C`, for which the parasite growth remaining, % of DMSO control (lower = more inhibition) came out at 6.38%. In the case of `C#CC1(O)CCC2C3CCC4=CC(=O)CCC4(C)C3CCC21C` (centres undefined), the parasite growth remaining, % of DMSO control (lower = more inhibition) was found to be 106%.

For the compound `CC(C)(C)[C@]1(O)C[C@@H]2OC(=O)C[C@@]23C(=O)O[C@@H]2OC(=O)[C@H](O)C213` (some centres undefined), the parasite growth remaining, % of DMSO control (lower = more inhibition) was 99.7%. As to `C[C@](O)(COc1ccc(C#N)cc1)C(=O)Nc1ccc(C#N)c(C(F)(F)F)c1`, the parasite growth remaining, % of DMSO control (lower = more inhibition) was 92.3%. Next, `CC(=O)O[C@@]12CO[C@H]1C[C@H](O)[C@@]1(C)C(=O)[C@H](O)C3=C(C)[C@@H](O)C[C@@](O)([C@@H](OC(=O)c4ccccc4)[C@@H]21)C3(C)C`: 94.5%; `O=C1C=CC[C@@H]2[C@H]3CCCN4CCC[C@@H](CN12)[C@@H]34`: 99.7%.
